Screening results: PubChem, National Center for Advancing Translational Sciences (NCATS)
hNpr1 antagonist: human Npr1 receptor antagonism; HEK293 hNpr1 GloSensor cGMP, ANP-stimulated luminescence; hit rate 1.6% among 76,000; Potency, µM (doses to about 46.3 µM), inactives show at the top dose activity change, negative = inhibition, usual class: inhibitors; P16066; calls by dose curve; further: on the % scale 0 is the no-effect control and ±100 the full control effect; nearly all actives have a fitted effect of over 60% in size
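HEK293 cells stably expressing human Npr1 and cGMP GloSensor pGS-40F, loaded 2 h with 2% GloSensor reagent, given compound 30 min at room temperature. Luminescence read before and 20 min after 0.1 nM hNppA.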
HEK cytotox: cytotoxic compounds in HEK 293 cells; Potency, µM (doses to about 115 µM), for inactives: at the top dose activity change, negative = cytotoxicity, usual class: inhibitors; HEK 293 viability, ATP luminescence (CellTiter-Glo), 48-72 h; hit rate 6.6% among 94,000; further: on the % scale 0 is the no-effect control and ±100 the full control effect; nearly all actives have a fitted effect of over 60% in size
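Read-out: CellTiter-Glo ATP luminescence. Cells: HEK 293, 250 cells/well. Exposure: 48 or 72 hr, 37 degree Celsius.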
FLuc inh: Photinus pyralis luciferase inhibition; hit rate 2.5% among 76,000; AID 1347043; P08659; purified P. pyralis luciferase, luminescence, biochemical; Potency, µM (series often up to 115 µM), hits mostly inhibitors; further: on the % scale 0 is the no-effect control and ±100 the full control effect; nearly all actives have a fitted effect of over 65% in size
Target sequence (P08659 whole entry, looked up): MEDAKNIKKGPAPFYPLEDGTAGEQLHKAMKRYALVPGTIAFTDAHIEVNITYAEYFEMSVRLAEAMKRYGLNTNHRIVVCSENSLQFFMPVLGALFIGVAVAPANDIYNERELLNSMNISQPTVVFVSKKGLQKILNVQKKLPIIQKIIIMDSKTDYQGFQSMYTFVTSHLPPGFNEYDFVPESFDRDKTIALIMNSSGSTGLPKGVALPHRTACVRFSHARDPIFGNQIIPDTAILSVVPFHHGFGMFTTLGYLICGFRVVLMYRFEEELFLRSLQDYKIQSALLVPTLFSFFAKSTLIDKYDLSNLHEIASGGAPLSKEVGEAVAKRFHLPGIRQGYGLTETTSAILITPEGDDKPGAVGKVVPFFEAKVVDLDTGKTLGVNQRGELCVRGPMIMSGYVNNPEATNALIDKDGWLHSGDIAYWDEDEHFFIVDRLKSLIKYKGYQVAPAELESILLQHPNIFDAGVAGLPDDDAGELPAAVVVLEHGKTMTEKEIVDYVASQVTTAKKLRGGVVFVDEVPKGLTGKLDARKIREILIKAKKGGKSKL
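Biochemical qHTS: compound (6-point titration) added to 10uM D-luciferin plus 10uM ATP in Tris acetate pH 7.5 buffer with Mg, Tween-20 and BSA, then purified enzyme at 10nM; light output imaged.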
GPT2 inhibitor: inhibitors of human GPT2 alanine aminotransferase; Q8TD30; Recombinant GPT2, coupled pyruvate oxidase/HRP Amplex Red fluorescence; Potency, µM (titrated, usually from 57.7 µM), for inactives: at the top dose activity change, negative = inhibition, usual class: inhibitors; hit rate 0.25% among 100,000; AID 1671188; further: on the % scale 0 is the no-effect control and ±100 the full control effect; nearly all actives have a fitted effect of over 60% in size
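Fluorescence read-out: pyruvate from GPT2 turnover coupled to pyruvate oxidase, HRP and Amplex Red (0.2mM ThPP, 0.2U/mL PO and HRP, 50uM Amplex final). Substrates 250uM a-KG, 2mM L-alanine; enzyme 10ng/uL; 30 min RT.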
3T3 cytotox: cytotoxic compounds in NIH 3T3 cells. AID 1345082. Potency, µM (titrated, usually from 96.7 µM), for the others: at the top dose activity change, negative = cytotoxicity, most hits filed as inhibitors. NIH 3T3 viability, CellTiter-Glo ATP luminescence, 48-72 h. hit rate 4.3% among 94,000; further: on the % scale 0 is the no-effect control and ±100 the full control effect; nearly all actives have a fitted effect of over 55% in size
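First NIH 3T3 cells are plated at 400 cells/well; next compound is pinned in; then plates incubate 48 or 72 hr at 37 °C; finally CellTiter-Glo is added and luminescence read after 10 min.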
NPR1 antag cnf: confirmation of human Npr1 natriuretic peptide receptor antagonists; shares compounds with hNpr1 antagonist; HEK293 hNpr1 cGMP GloSensor luminescence, ANP-stimulated; Potency, µM (titrated, usually from 57.6 µM), without a hit: top-dose activity change, negative = inhibition, actives largely listed as inhibitors; hit rate 76% among 1,400; AID 1347044; calls by dose curve; further: nearly all actives have a fitted effect of over 70% in size
NPR2 antag: hNpr2 antagonism, selectivity versus Npr1 | shares compounds with hNpr1 antagonist | HEK293 hNpr2 GloSensor cGMP luminescence, CNP-stimulated | Potency, µM (doses to about 57.6 µM), inactives show top-dose activity change, negative = inhibition, hits mostly inhibitors | hit rate 67% among 1,400 | AID 1347046; calls by dose curve; further: nearly all actives have a fitted effect of over 70% in size
FLuc counter: FLuc enzyme inhibition, Npr1 counter-screen. shares compounds with hNpr1 antagonist. AID 1347047. hit rate 0.7% among 1,400. Potency, µM (series often up to 57.6 µM), without a hit: at the top dose activity change, negative = inhibition, usual class: inhibitors. purified FLuc enzyme, luminescence, Km substrate; further: 0% is about no effect
GloSensor cGMP: control cell line activity, Npr1 antagonist counter-screen; shares compounds with hNpr1 antagonist; HEK293 GloSensor cGMP, SNP-stimulated, luminescence; Potency, µM (series often up to 57.6 µM), for inactives: top-dose activity change, negative = inhibition, hits mostly inhibitors; hit rate 69% among 1,400; AID 1347051; calls by dose curve; further: on the % scale 0 is the no-effect control and ±100 the full control effect; nearly all actives have a fitted effect of over 70% in size
* marks the source's active call; other numbers are inactive results; i = inactive; ? = inconclusive; nt = no result given; [ ] = remark or other dose. Hits are enriched below; roughly 10% of the tested compounds scored in any of these assays. Unless noted, the call rests on the fitted dose curve; in most records, active means well fitted curve in the direction sought with a large enough effect; inconclusive means small, poorly fitted or top-dose-only effect, or another doubt; inactive means no such curve, though single readings can be large; an effect the other way counts as inactive or inconclusive. Potency means the concentration at half of the fitted maximal effect.

SMILES	hNpr1 antagonist	HEK cytotox	FLuc inh	GPT2 inhibitor	3T3 cytotox	NPR1 antag cnf	NPR2 antag	FLuc counter	GloSensor cGMP
O=C(c1ccnc(-c2ccncc2)c1)N1CCCC1	-6%	1%	i	2%	-3%	nt	nt	nt	nt
COC[C@@H]1CCCN1Cc1cn(-c2ccccc2)nc1-c1ccc(OC)cc1F	9%	?	?	i	?	nt	nt	nt	nt
Cc1oc2ccn(Cc3ccc(F)cc3)c(=O)c2c1C(=O)NCc1cc(F)ccc1F	-19%	?	i	i	?	nt	nt	nt	nt
COc1ccc(CNC(=O)c2cc3c(s2)CCN(C(=O)c2ccccc2)C3)cc1OC	2.5µM*	?	i	-3%	?	3.4µM*	4.8µM*	2%	3.1µM*
COc1cc(C(=O)N2CCC(Cc3nc(-c4ccc(F)cc4)no3)CC2)cc(OC)c1OC	13µM*	?	i	i	?	14µM*	19µM*	-1%	15µM*
CC(C)(Oc1nn(Cc2cccc(Cl)c2)c2ccccc12)C(=O)N1CCN(CCO)CC1	?	?	i	1%	?	?	?	4%	-2%
CC(=O)N1CCC(C(=O)N2CCCCCCN(C)C(=O)[C@@H]3CCC[C@@H]32)CC1	4%	5%	i	i	i	nt	nt	nt	nt
O=S(=O)(c1ccccc1)N1CCCC(c2nc(CCOCC3CCCC3)no2)C1 (stereo unspecified)	-22%	?	i	3%	-26%	?	?	0%	?
CC(=O)c1cc(C(=O)N[C@@H](C)Cn2ccc(-c3ccc(C#N)c(Cl)c3)n2)[nH]n1	nt	nt	nt	-10%	nt	nt	nt	nt	nt
COc1ccc(OC)c(CNC(=O)c2ccc(-c3ccc(N4CCSCC4)nc3)cc2)c1	7.1µM*	?	i	-15%	?	6.9µM*	6.9µM*	-21%	6.1µM*
CC1(C)CC1(C(=O)N1CCc2c(nc(N)[nH]c2=O)C1)c1cccs1 (stereo unspecified)	4%	-14%	i	4%[11.5 µM]	2%	nt	nt	nt	nt
COc1ncccc1-c1cnc2[nH]cc(CC(=O)Nc3cccc(Cl)c3)c2c1	?	32µM*	i	-8%[88.5 µM]	?	40µM*	?	1%[86.2 µM]	44µM*
COc1ccc(-c2ccc3ncc(Nc4ccc(OC)c(OC)c4)n3n2)cn1	-15%[70.6 µM]	?	?	-14%[88.5 µM]	?	nt	nt	nt	nt
O=C1NCc2ccccc2CC12CCCN(CC1CC=CCC1)C2 (stereo unspecified)	nt	-3%	nt	-6%	i	-21%	-14%	1%	6%
Cc1nn2c(c1-c1ccccc1OCc1ccccc1)N(C(=O)COc1ccccc1C(N)=O)CCC2	7.1µM*	?	i	?	6.3µM*	17µM*	11µM*	0%	0%
COc1ccccc1-c1n[nH]c2c1CC(=O)N(Cc1ccccc1)C2	-9%[70.6 µM]	?	i	3%[88.5 µM]	?	nt	nt	nt	nt
Cc1c(CN(C)c2cc(C3CC(O)C3)nc(N)n2)[nH]c2ccccc12 (stereo unspecified)	0.63µM*	-93%	i	i	?	0.43µM*	0.86µM*	1%	0.43µM*
CC(Oc1ccccc1)C(=O)N1CCC(n2cc(-c3nc(-c4ccccc4)no3)nn2)CC1 (stereo unspecified)	18µM*	20µM*	i	-7%	?	24µM*	22µM*	-24%	24µM*
O=C1N(Cc2ccc(F)cc2)C[C@H]2CN(Cc3ccc(C(F)(F)F)cc3)CCN12	10µM*	?	i	?	?	11µM*	16µM*	1%[86.2 µM]	8.9µM*
O=C(c1ccc(C(F)(F)F)cc1)N1CCn2c(nn(-c3ccncc3)c2=O)C1	?	?	i	i	?	24µM*	?	4%[86.2 µM]	22µM*
Fc1ccc(Cc2nc3nccc(-c4cccnc4)n3n2)cc1	3%	3%	i	4%	-22%	nt	nt	nt	nt
O=C(C1CCCN1C(=O)Nc1ccc(Cl)cc1)N1CCC(N2CCOCC2=O)CC1 (stereo unspecified)	nt	i	nt	i	-20%	nt	nt	nt	nt
CCCc1cc(CN(C)c2nc(CCN)nc3sc(C)c(C)c23)[nH]n1	-24%	35µM*	i	1%	?	-25%	?	6%	2%
Cc1ccccc1N1Cc2c(NCCc3ccc(F)cc3)ncnc2N(C)CC1=O	0%	?	i	i	?	nt	nt	nt	nt
Cc1ccc(C(=O)N2CCN(c3cc(-c4ccccc4)[nH]n3)CC2)c(C)c1	11µM*	?	i	i	45µM*	24µM*	24µM*	2%	22µM*
SMILES	hNpr1 antagonist	HEK cytotox	FLuc inh	GPT2 inhibitor	3T3 cytotox	NPR1 antag cnf	NPR2 antag	FLuc counter	GloSensor cGMP
COc1ccc(CC(=O)NC2CCN(c3cc(-c4ccc(OC)cc4)[nH]n3)CC2)cc1	-25%	?	i	-16%	?	?	?	0%	-27%
Cc1nc(N2CCCC2)nc(N2CCC3(CC2)OCCCC3O)c1C (stereo unspecified)	0%	-13%	i	-23%	-18%	nt	nt	nt	nt
COc1ccc(NC(=O)Cn2c(=O)n(-c3cccc(C)c3)c(=O)c3c2cc(C)n3C)cc1	-3%	?	i	i	-24%	nt	nt	nt	nt
Cc1ccc(CNC(=O)N2CCC(Oc3ccc(-c4noc(C)n4)cc3)C2)cc1 (stereo unspecified)	20µM*	?	i	-6%	?	?	-28%	-17%	-18%
Cc1ccc(-c2noc([C@@H]3C[C@@H](O)CN3Cc3nc4ccccc4n3C)n2)cc1F	-3%[70.6 µM]	-7%[172 µM]	i	2%[88.5 µM]	-28%[174 µM]	nt	nt	nt	nt
COc1ccccc1CCC(=O)N1CCC2(CC1)N=C(c1cccc(Br)c1)NO2	-26%	?	i	4%	?	?	?	3%	-30%
Cc1cc(S(=O)(=O)N2CCCC(Cn3c(C4CC4)nc4cccnc43)C2)ccc1F (stereo unspecified)	-6%	-22%	i	i	-14%	nt	nt	nt	nt
